# Test results as given in publication PMC5540273 (PLoS ONE, 2017).
# Tested on: BTK
# Conditions: concentration: 1 μM, replicates: in singlicate; n = 1
# 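Further: KINOMEscan kinase panel screen.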
row,SMILES,%Inh [%]
1,O=C(Nc1ccc2c(c1)OCO2)NC1CCN(c2ccnc(NCc3ccc(F)cc3)n2)CC1 [GSK1379859],0
2,CC(C)(C)c1ccc(C(=O)Nc2cn3cc(-c4ccccc4)ccc3n2)cc1,0
3,C[C@@H]1CC[C@H](C(=O)NC2CCCCC2)CN1c1cc(-c2ccc3c(N)n[nH]c3c2)nc(N)n1 [GSK2291363],0
4,O=C(Nc1n[nH]c2nc(-c3ccccc3)c(Cl)cc12)C1CC1 [SB-734909],0
5,COC(=O)c1c(-c2ccccc2)c2cc(Br)ccc2c(=O)n1Cc1ccc(NC(=O)CCC(=O)O)cc1,38
6,O=C(Nc1n[nH]c2cc(-c3ccccc3F)ccc12)C1CC1 [SB-733371],0
7,Cc1nc(N(C)[C@H]2CN(C(=O)CC#N)CC[C@H]2C)c2cc[nH]c2n1,0
8,Cc1nn2c(=O)cc(N3CCOCC3)nc2n1Cc1cccc(Cl)c1Cl [GSK2342769],0
9,Cc1cccc(-c2nc(Nc3ccc4c(cnn4C)c3)c3ccccc3n2)n1 [GW876731],0
10,FC(F)(F)c1ccc(-c2ncn(CCCN3CCOCC3)c2-c2ccncc2)cc1 [SB-217780],0
11,COc1cc(Nc2ccnc3ccc(C(F)(F)F)cc23)cc(OC)c1OC [GW577382],35
12,CCS(=O)c1ccc(-c2coc3ccc(-c4nnc(C)o4)cc23)cc1 (stereo not shown),18
13,O=c1cc(N2CCOCC2)nc2n(Cc3ccc(F)c(Cl)c3)ccn12 [GSK2297099],0
14,CCC(=O)c1c(-c2ccccc2)c2cc(Cl)ccc2c(=O)n1Cc1cc(S(C)(=O)=O)n(CCC(C)(C)O)n1,23
15,Cn1c(=O)c(F)c(Nc2ccc(I)cc2F)c2c(=O)n(OC[C@H](O)CO)cnc21,0
16,COc1cc(OC)cc(-c2cc3cnc(N)nc3nc2NC(=O)NC(C)(C)C)c1,0
17,Fc1cccc(CSc2nnc(-c3ccc4c(c3)CCO4)o2)c1,33
18,COc1cc(Nc2nccc(N3CCC(NC(=O)C4COc5ccccc5O4)C3)n2)cc(OC)c1OC (stereo not shown) [GSK1379761],53
19,O=C1NC(=O)C(c2ccccc2)=C1Nc1cccc(O)c1 [SB-390534],0
20,CN(C)c1cc(-c2ccc3c(N)n[nH]c3c2)nc(N)n1 [GSK2219329],0
21,Cc1ccc(Oc2ccc(Nc3ncnc4cc[nH]c34)cc2C)cn1,19
22,CN1C(=O)C(Nc2ccccc2)=C(c2ccccc2)C1=O [SB-300079],0

# Tested on: BUB1
# Conditions: concentration: 1 μM, replicates: in singlicate; n = 1
row,SMILES,%Inh [%]
1,Cc1cccc(-c2cc(-c3c[nH]nc3-c3ccccn3)ccn2)c1 [GW679395],28
2,COc1ccc(-c2coc3ccc(-c4nnc(SCc5cccc(C#N)c5)o4)cc23)cc1,0
3,COc1ccc(CNC(=O)NC2CCN(c3ccnc(Nc4ccc(F)cc4)n3)C2)cc1 (stereo not shown) [GSK1379706],50
4,COc1cc2ncn(-c3cc(OCc4ccncc4Br)c(C(N)=O)s3)c2cc1OC [GW854278],0
5,Cc1nnc(-c2ccc(C)c(-c3ccc(C(=O)O)cc3)c2)o1 [GW608005],17
6,COc1cc2ncn(-c3cc(OCCCc4ccccc4)c(C(N)=O)s3)c2cc1OC [GSK205189],20
7,Cc1cc(Nc2nc(-c3cccc(C)n3)nc3ccccc23)ccn1 [GW872411],0
8,Cc1ccc(-c2ccc3c(ccc4sc5c(c43)NC[C@@H](C)N=C5N(C)C)n2)cn1,0
9,CCc1ccc(-c2ccc3c(c2)-c2nn(C)cc2S(=O)(=O)N3C)cc1,0
10,Nc1n[nH]c2ncc(-c3ccccc3)cc12 [SB-517081],34
11,Nc1ncnc2c1ncn2-c1cccc2ccccc12 [SKF-97184],37
12,O=C(NCCNc1ccnc(Nc2ccc(F)cc2)n1)Nc1ccc2c(c1)OCO2 [GSK1379882],18
13,O=C(Nc1n[nH]c2nc(-c3ccccc3)c(Br)cc12)C1CC1 [SB-708998],11
14,Cl.NS(=O)(=O)c1cccc(Nc2cc(-c3ccc(F)cc3)n[nH]2)c1 [GW824645],36
15,O=C(Nc1ccc2c(c1)OCO2)NC1CCN(c2ccnc(NCc3ccc(F)cc3)n2)CC1 [GSK1379859],7
16,CC(C)(C)c1ccc(C(=O)Nc2cn3cc(-c4ccccc4)ccc3n2)cc1,0
17,C[C@@H]1CC[C@H](C(=O)NC2CCCCC2)CN1c1cc(-c2ccc3c(N)n[nH]c3c2)nc(N)n1 [GSK2291363],48
18,O=C(Nc1n[nH]c2nc(-c3ccccc3)c(Cl)cc12)C1CC1 [SB-734909],0

row,SMILES,%Inh [%]
1,COC(=O)c1c(-c2ccccc2)c2cc(Br)ccc2c(=O)n1Cc1ccc(NC(=O)CCC(=O)O)cc1,20
2,O=C(Nc1n[nH]c2cc(-c3ccccc3F)ccc12)C1CC1 [SB-733371],0
3,Cc1nc(N(C)[C@H]2CN(C(=O)CC#N)CC[C@H]2C)c2cc[nH]c2n1,0
4,Cc1nn2c(=O)cc(N3CCOCC3)nc2n1Cc1cccc(Cl)c1Cl [GSK2342769],12
5,Cc1cccc(-c2nc(Nc3ccc4c(cnn4C)c3)c3ccccc3n2)n1 [GW876731],34
6,FC(F)(F)c1ccc(-c2ncn(CCCN3CCOCC3)c2-c2ccncc2)cc1 [SB-217780],0
7,COc1cc(Nc2ccnc3ccc(C(F)(F)F)cc23)cc(OC)c1OC [GW577382],23
8,CCS(=O)c1ccc(-c2coc3ccc(-c4nnc(C)o4)cc23)cc1 (stereo not shown),0
9,O=c1cc(N2CCOCC2)nc2n(Cc3ccc(F)c(Cl)c3)ccn12 [GSK2297099],0
10,CCC(=O)c1c(-c2ccccc2)c2cc(Cl)ccc2c(=O)n1Cc1cc(S(C)(=O)=O)n(CCC(C)(C)O)n1,14
11,Cn1c(=O)c(F)c(Nc2ccc(I)cc2F)c2c(=O)n(OC[C@H](O)CO)cnc21,0
12,COc1cc(OC)cc(-c2cc3cnc(N)nc3nc2NC(=O)NC(C)(C)C)c1,0
13,Fc1cccc(CSc2nnc(-c3ccc4c(c3)CCO4)o2)c1,25
14,COc1cc(Nc2nccc(N3CCC(NC(=O)C4COc5ccccc5O4)C3)n2)cc(OC)c1OC (stereo not shown) [GSK1379761],53
15,O=C1NC(=O)C(c2ccccc2)=C1Nc1cccc(O)c1 [SB-390534],0
16,CN(C)c1cc(-c2ccc3c(N)n[nH]c3c2)nc(N)n1 [GSK2219329],24
17,Cc1ccc(Oc2ccc(Nc3ncnc4cc[nH]c34)cc2C)cn1,0
18,CN1C(=O)C(Nc2ccccc2)=C(c2ccccc2)C1=O [SB-300079],32
